# HPGD inh: HPGD (human) dehydrogenase inhibition | P15428 | purified HPGD, NADH fluorescence kinetic, PGE2 substrate | Potency, µM, hits mostly inhibitors | 150,000 compounds, 4.3% hits
# Target sequence (P15428 whole entry, looked up): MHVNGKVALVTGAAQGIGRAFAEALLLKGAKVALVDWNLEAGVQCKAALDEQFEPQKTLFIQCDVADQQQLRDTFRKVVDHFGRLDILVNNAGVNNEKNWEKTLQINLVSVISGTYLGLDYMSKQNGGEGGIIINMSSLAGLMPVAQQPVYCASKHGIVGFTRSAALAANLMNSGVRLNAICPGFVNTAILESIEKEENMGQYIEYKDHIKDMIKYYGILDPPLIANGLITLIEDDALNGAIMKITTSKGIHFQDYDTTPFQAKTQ
#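 NADH formation kinetics: reaction with 30 uM PGE2 and 1 mM NAD+ (final), 20 nM enzyme, Tris-HCl pH 8 with Tween 20, after 15 min compound preincubation at room temperature. Fluorescence change, last versus first of five reads.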
# Lamin A splicing: LMNA splicing modulation; HeLa LMNA splicing GFP/RFP minigene ratio, 48 h; Potency, µM (series often up to 46.1 µM), most hits filed as inhibitors; 200,000 compounds, 0.01% hits; active means well fitted inhibition curve with a large enough effect in the signal ratio, with a control signal flat, not every such curve was filed as active; inconclusive means small, poorly fitted or top-dose-only effect, or effect the other way, or a change in a side signal; the % refers to the signal ratio
#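 Read-out is the ratio of GFP to DsRed2 object intensity, acquired by 488 nm laser-scanning cytometry on HeLa lamin A-EGFP minigene reporter cells. Compound incubation 48 hrs at 37 °C in Opti-MEM with 2% FBS; DMSO 0.5% final.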
# ALOX12 inhib: inhibitors of human 12-lipoxygenase (ALOX12); P18054; purified 12-hLO, xylenol orange hydroperoxide absorbance; Potency, µM (doses to about 57.1 µM), most hits filed as inhibitors; 150,000 compounds, 0.12% hits; AID 1452; active means well fitted inhibition curve with a large enough effect; inconclusive means small, poorly fitted or top-dose-only effect; further: nearly all actives have a fitted effect of over 55% in size
#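 Lipoxygenase turnover measured by absorbance at 573 and 405 nm after Fe-XO development. Human 12hLO 150 nM, arachidonate 40 uM, pH 7.0 Hepes buffer with detergent; 15 min compound preincubation, 30 min reaction.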
# PNC inhibitor: blocks assembly of the perinucleolar compartment; 140,000 compounds, 3.1% hits; PC3M PTB-GFP, PNC prevalence imaging, 16 h; hits give low values; activity change (PNC), negative = inhibition, % at 10 µM; AID 2417;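 active means readout at or below -70, meaning at least 70% loss of cells showing the perinucleolar compartment, a nuclear body marking cancer cells; inconclusive means readout between -30 and a set limit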
#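 Read-out is percentage of cells bearing a perinucleolar compartment, from automated 20x imaging of fixed, Hoechst-stained PC3M PTB-GFP cells. Cells were seeded 4 h, then exposed 16 h to compound (23 nl of library stock) in duplicate plates.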
# ALDH1A1 inh: blocks purified human ALDH1A1 activity | Purified ALDH1A1, NADH fluorescence, propionaldehyde substrate | P00352 | AID 1030 | 220,000 compounds, 7.3% hits | Potency, µM (top dose mostly 75.3 µM), usual class: inhibitors
# Numbers stand for hits; - = inactive; ? = inconclusive; . = not tested or not shown; [ ] = dose if it differs, or a comment. An excerpt weighted towards active compounds, which were near 10% of everything screened. Unless noted, the call rests on the fitted dose curve; in most records, active means well fitted inhibition curve with a large enough effect (not every such curve was filed as active); inconclusive means small, poorly fitted or top-dose-only effect, or another doubt; inactive means no such curve, though single readings can be large or run the other way.
SMILES,HPGD inh,Lamin A splicing,ALOX12 inhib,PNC inhibitor,ALDH1A1 inh
CC1(C)CC(=O)C2=C(C1)OC1=C(C(=O)CC(C)(C)C1)C2c1ccc(O)cc1O,3.16µM,?,?,-,0.891µM
CC1=NN(c2ccccc2)C(=O)/C1=C/C=C/C=C/N(C)C,.,.,.,.,-
O=c1/c(=C\c2cccnc2)sc2nc3ccccc3n12,-,-,-,-,-
O=C(Cn1c(=O)n(Cc2ccco2)c(=O)c2c3c(sc21)CCCCC3)Nc1ccccc1,?,?,?,-,7.1µM
CCCOC(=O)c1ccc(NC(=O)c2ccoc2C)cc1,32µM,-,-,?,?
COc1ccc(CNC(=O)COC(=O)CC2CC3CCC2C3)cc1OC (stereo not drawn),-,?,-,-,-
CCC(c1nnnn1CCOC)N(Cc1cc2c(C)cc(C)cc2[nH]c1=O)CC1CCCO1 (stereo not drawn),-,-,-,-,11µM
Cc1cccc(NC(=O)C2CC(=O)n3cnnc3S2)c1 (stereo not drawn),10µM,-,-,-,0.71µM
N#CC(C#N)=Cc1cn(-c2ncc(C(F)(F)F)cc2Cl)c2ccccc12,-,-,-,-,?
O=S(=O)(NCCc1cn2ccsc2n1)c1ccc(Cl)cc1,.,-,.,.,.
Oc1c(N=NC(=S)Nc2ccccc2F)c2ccccc2n1Cc1cccc(Cl)c1,.,-,.,.,0.4µM
COc1ccccc1N1CCN(S(=O)(=O)c2ccc(-c3ccno3)cc2OC)CC1,.,-,.,.,.
COc1cccc(NC(=O)Cc2nnc(SCC(=O)c3ccccc3)n2C)c1,32µM,-,-,-,8.9µM
CCCc1nc2c(sc3nc4c(cc32)COC(C)(C)C4)c(=O)n1CCN(CC)CC,.,?,.,.,18µM
Cc1ccc(S(=O)(=O)Cc2c(C)noc2C)cc1,-,-,-,-,-
COc1ccc(C(=O)Nc2cc(-c3ccccc3)nn2-c2ccccc2)cc1,.,-,.,.,.
c1ccc(-c2nc(N3CCOCC3)c3ccccc3n2)nc1,-,-,-,-,-
CCn1nnnc1NCc1ccc(N2CCCC2)cc1,-,-,-,-,35µM
Cc1cccc(-c2n[nH]c(=S)n2/N=C/c2ccc(C)s2)c1,4µM,-,-,?,-
CN(C(=O)c1ccc2c(c1)N(Cc1cccc(Cl)c1)C(=O)c1ccccc1S2(=O)=O)C1CCCCC1,.,-,.,.,.
N/C(=N\OC(=O)c1ccc(Cl)cc1Cl)c1ccc(Cl)cc1,5µM,-,-,-,-
CCS(=O)(=O)c1ccc(Sc2nncn2C)c([N+](=O)[O-])c1,.,-[9.22 µM],.,.,22µM
Cc1cc(C)cc(NS(=O)(=O)c2ccc(NC(=S)NC(=O)c3ccc(Br)o3)cc2)c1,-,?,?,?,14µM
Cc1ccc(NS(=O)(=O)c2cc(C(=O)Nc3cccc(N(C)S(C)(=O)=O)c3)ccc2C)c(C)c1,-,?,-,-,-
Oc1ccccc1/C=N/NC1=NCCCCC1,?,-,-,-,-
SMILES,HPGD inh,Lamin A splicing,ALOX12 inhib,PNC inhibitor,ALDH1A1 inh
Cc1ccc(N2C(=O)CC(N(O)C3CC(=O)N(c4ccc(C)cc4)C3=O)C2=O)cc1 (stereo not drawn),32µM,-,?,-,2.8µM
CNC(=O)C1C(=S)NC(N)=C(C#N)C1c1ccccc1 (stereo not drawn),-,?,?,-,18µM
c1ccc(-c2nc(-c3ccccc3)c(NC3CCCCC3)o2)cc1,-,.,-,.,-
COC(=O)C(C(C)=O)C(NC(=O)NCc1ccccc1)c1ccccc1 (stereo not drawn),.,.,.,.,-[13.5 µM]
CCOC(=O)c1cc(C#N)c(N2CCOCC2)nc1-c1ccccc1,.,-,.,.,?
O=C(O)C1C2C=CC(O2)C1C(=O)NCc1ccc2c(c1)OCO2 (stereo not drawn),-,-,-,-,-
O=C(Nc1cccc2c1C(=O)NC2=O)c1ccc(S(=O)(=O)N2CCCC2)cc1,?,-,-,-111,?
COc1ccccc1CN(CC(=O)NCC1CCCO1)C(=O)CNS(=O)(=O)c1ccc(C)cc1 (stereo not drawn),-,-,-,-,12.6µM
Fc1ccc2nc(N3CCOCC3)sc2c1,.,.,.,.,-
CN(C)S(=O)(=O)c1cccc(NC(=O)c2ccc(Sc3nncn3C)c([N+](=O)[O-])c2)c1,.,.,.,.,0.56µM
CCCCn1c(SCC(=O)OCC)nc2c1c(=O)[nH]c(=O)n2C,?,-,-,-119,13µM
O=c1cc(-c2cccc(O)c2)oc2c(O)c(O)ccc12,3.2µM,.,-,.,?
O=Cc1ccc(-c2cccc(C(=O)O)c2)o1,.,-,.,.,-
CCOc1ccc2nc(NC(=O)CSc3nnnn3C3CCCCC3)sc2c1,-,?,-,-,8.91µM
CCCC(=O)OCc1cnc(C)c2oc(=O)c(C(=O)Nc3ccccc3)cc12,.,-,.,.,.
CC1S/C(=N/N=C/c2ccco2)N(Cc2ccccc2)C1=O (stereo not drawn),.,?,.,.,10µM
COC(=O)c1ccc(CC(=O)c2nc3ccccc3s2)cc1,-,-,-,-,-
COc1ccc(/C=C(\C#N)C(=O)OCC(=O)NC2CC2)cc1,.,?,.,.,20µM
COc1ccccc1/C=C\C=N\n1c(-c2ccc(Cl)cc2Cl)n[nH]c1=S,4µM,-,?,-,-
COc1ccccc1C(=O)NC(=S)Nc1ccc(NC(=O)c2ccco2)cc1,.,-,.,.,13µM
CC(C)CN1CCC2(CC1)CCN(C(=O)c1cccc(F)c1)CC2,-,.,-,.,-
O=C1c2cccc3c(Nc4ccccc4Cl)c([N+](=O)[O-])cc(c23)C(=O)N1CCO,1.4µM,?,-,-,-
Cc1cc(C)nc(NS(=O)(=O)c2ccc(NC(=O)Cc3ccccc3)cc2)n1,.,.,.,.,-
CC(NC(=O)Nc1ccc(Cl)c(Cl)c1)C(c1ccccc1)N1CCOCC1 (stereo not drawn),-,?,-,-,?
COc1ccc(CCNC(=O)CN2CCN(c3ccccc3Cl)CC2)cc1,-,-,-,?,3.2µM
SMILES,HPGD inh,Lamin A splicing,ALOX12 inhib,PNC inhibitor,ALDH1A1 inh
CCc1ccc(C(=O)N2CCCC2)s1,16µM,-,-,?,?
CCC(/C=C1\Sc2ccc(OC)cc2N1CCO)=C\c1sc2ccc(OC)cc2[n+]1CCO,-,?,-,-,?
S=c1[nH]nc(-c2ccc3ccccc3n2)n1-c1ccccc1Cl,10µM,-,-,-,-
O=C1c2sc3nc4n(c(=O)c3c2CCC1Br)CCCCC4 (stereo not drawn),13µM,-[0.0737 µM],-,-,8.9µM
C=C1C2CC[C@@]3(C)C(c4ccoc4)OC(=O)C[C@@]13OC1CC(OC(C)=O)C(C)(C)C(CC(=O)OC)[C@@]12C (stereo partly drawn),-,.,-,.,-
CSc1nnc2c3cc(C)ccc3n(Cc3ccccc3)c2n1,?,-,-,-,14µM
CCn1c2ccccc2c2nc3cc(S(=O)(=O)N4CCOCC4)ccc3nc21,2µM,-,-,?,1µM
COc1ccc(CCN(C)CCC[C@@](C#N)(c2cc(OC)c(OC)c(OC)c2)C(C)C)cc1OC,.,.,-,.,.
CCSc1nnc(NC(=O)c2ccc(S(=O)(=O)N(C)C)cc2)s1,.,-,.,.,-
Cc1cc(C(=O)NNC(=S)NCc2ccco2)nn1C,.,.,.,.,-
CN1CCc2c(sc(N)c2C(N)=O)C1,?,-,-,-,?
COc1cccc(C2CC(c3ccccc3OC)n3ncnc3N2)c1 (stereo not drawn),-,-,-,-,-

# Source: PubChem BioAssay
